Shown are actives, neighbours in structure and some others; about 19% of the full set was active somewhere.
Pf growth 96h – P. falciparum growth inhibition at 96 hour, primary screen for plastid delayed-death inhibitors | P. falciparum luciferase reporter growth, 96 h | Potency, µM (top dose mostly 28.7 µM), without a hit: top-dose activity change, negative = inhibition, usual class: inhibitors | 320,000 compounds, 6.9% hits; further: potency means the concentration at half of the fitted maximal effect; on the % scale 0 is the no-effect control and ±100 the full control effect
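Erythrocytes infected with luciferase-expressing P. falciparum were dispensed at 2% hematocrit and 0.05% parasitemia (final), then incubated with compounds 96 hours at 37 C in 5% CO2. Luminescence after detection reagent addition reported growth.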
Shiga inhibitor – Shiga toxin inhibition. Vero cells, Shiga toxin protein synthesis inhibition reporter. inhibition, % at 38.7 µM. 290,000 compounds, 9.2% hits. AID 2315; in the data active means inhibition mostly above about 28%, no sharp cut-off; inactive means mostly below about 43%; further: 0% is about no effect
LASV entry inh – inhibitors of Lassa virus binding or cell entry. Lassa virus pseudotype entry inhibition, cell reporter. Potency, µM (series often up to 37.9 µM), for the others: top-dose activity change, negative = inhibition, actives largely listed as inhibitors. 300,000 compounds, 1.2% hits; calls by dose curve; tested in HEK293 cells; further: potency means the concentration at half of the fitted maximal effect; on the % scale 0 is the no-effect control and ±100 the full control effect; nearly all actives have a fitted effect of over 50% in size
Marburg entry inh – Marburg virus entry inhibition. Potency, µM (top dose mostly 37.8 µM), for inactives: top-dose activity change, negative = inhibition, actives largely listed as inhibitors. AID 540276. 300,000 compounds, 1.8% hits. Marburg virus pseudotyped entry inhibition, cell reporter; calls by dose curve; tested in HEK293 cells; further: potency means the concentration at half of the fitted maximal effect; on the % scale 0 is the no-effect control and ±100 the full control effect
Pf growth 48h – P. falciparum growth inhibition at 48 hours (one generation). P. falciparum luciferase growth in erythrocytes, 48 h. Potency, µM (doses to about 28.7 µM), without a hit: at the highest dose activity change, negative = inhibition, actives largely listed as inhibitors. 310,000 compounds, 5.9% hits. AID 504832; further: potency means the concentration at half of the fitted maximal effect; on the % scale 0 is the no-effect control and ±100 the full control effect
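Read-out is firefly luciferase luminescence from an integrated reporter in P. falciparum, so falling signal marks reduced parasite growth. Infected erythrocytes were at 2% hematocrit and 0.1% parasitemia (final) in Albumax-supplemented RPMI 1640.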
Cycloheximide cs – counter-screen hit for Shiga toxin inhibitors, cycloheximide. cell reporter, cycloheximide protein synthesis inhibition counterscreen. 300,000 compounds, 12% hits. max response, %; in the data active means max response mostly above about 13%, no sharp cut-off; inactive means mostly below about 14%; further: read at 38.3 µM for the half of the compounds with a filed dose; 0% is about no effect
* = called active by the depositor; i = inactive; ? = inconclusive; nt = no result given; [ ] = dose if it differs, or a comment. Unless noted, the call rests on the fitted dose curve; in most records, active means well fitted inhibition curve with a large enough effect; inconclusive means small, poorly fitted or top-dose-only effect, or another doubt; inactive means no such curve, though single readings can be large or run the other way.

SMILES | Pf growth 96h | Shiga inhibitor | LASV entry inh | Marburg entry inh | Pf growth 48h | Cycloheximide cs
O=[N+]([O-])c1ccc(N/N=C\c2cccn2-c2ccccc2)nc1 | ? | 13 | ? | ? | ? | 17*
CCN1CCN(C(=O)CNC(=O)c2nn(-c3ccc(OC)cc3)c(=O)c3ccccc23)CC1 | 1.5µM* | 22 | nt | -6%[46.1 µM] | 27% | 10
OCc1cn(-c2ccccc2)nc1-c1ccc(-c2nn(-c3ccccc3)cc2CO)cc1 | 272% | -7 | -15% | ? | -5% | 9
COC(=O)c1sccc1NC(=O)c1ccc(C(C)C)cc1 | 10µM* | 8 | -19% | 2% | 14% | 3
CCOC(=O)C1CCN(C(=O)c2cc3cc4ccc(C)cc4nc3o2)CC1 | 23% | 45* | nt | nt | 84% | 30*
COc1ccccc1/C=C/C(=O)NNC(=O)c1cccs1 | 8% | 71* | ? | -2%[46.1 µM] | 161% | 26*
COc1ccc(N2C(=O)NC(=O)/C(=C/c3cccc(OC(=O)c4cccs4)c3)C2=O)cc1Cl | -11% | 14 | 10% | 30% | 3% | 13
O=C(c1ccco1)N1CCN(CCOc2ccc(F)cc2)CC1 | 14% | 17 | nt | 3% | -9% | 2
C=C(C)C(=O)C=Cc1ccc(Br)cc1 | nt | nt | nt | 6%[14.2 µM] | nt | nt
Cc1ccccc1Nc1nc(N)nc(COC(=O)[C@@H](NC(=O)c2ccco2)C(C)C)n1 | nt | nt | 22%[46.1 µM] | -4%[46.1 µM] | nt | nt
O=C(OCc1nnc(-c2ccccc2)o1)c1cccnc1Cl | 46% | 26 | 17% | 15%[46.1 µM] | 40% | 19*
COc1ccccc1NS(=O)(=O)c1cc(NC(=O)c2ccc(Cl)nc2)ccc1Cl | 3.3µM* | 25 | ? | 8.9µM* | 1.7µM* | -2
COC(=O)c1ccc(NC(=O)c2cccc(C)c2)cc1 | ? | 37 | -2% | 16% | 106% | 19*
CC(=O)Nc1ccc(OS(=O)(=O)c2ccccc2C)cc1 | 23% | 8 | 0% | ? | 20% | 8
COc1ccc(C(=O)OC2CC3CCC(C2)[N+]3(C)[O-])cc1OC (stereo unspecified) | ? | 18 | nt | nt | 32% | 2
C(=N/Nc1nccs1)/c1cccnc1 | ? | 22 | -2%[46.1 µM] | ? | ? | -2
CCNC(=O)COc1ccc(CC)cc1 | 4% | 46* | 9% | ? | 50% | 25*
COCCN(C(=O)c1ccccc1)c1nc(-c2ccc(OC)cc2)cs1 | ? | 5 | nt | nt | ? | 1
Nc1nc(-c2ccccc2)c(CCCNc2ccccc2)c(=O)[nH]1 | nt | nt | -12% | -19% | nt | nt
O=C(Nc1nnc(-c2cccnc2)o1)c1ccccc1Cl | 44% | 18 | ? | -20% | 8% | 9
Cc1nc2ccccc2c2oc(C(=O)N3CCC(C)CC3)cc12 | -20% | 60* | nt | nt | 2% | 20*
CC(C)C1C(c2ccccc2)N(C)C(c2ccccc2)CC1(O)c1ccccc1 (stereo unspecified) | nt | -12 | ? | 15µM* | ? | -2
CCc1ccc2[nH]c(=O)c(C(c3nnnn3CCOC)N3CCN(c4ccc(F)cc4)CC3)cc2c1 (stereo unspecified) | -10% | 18 | ? | ? | ? | 2
COC(=O)COc1ccc(S(=O)(=O)N2CCCCC2)cc1[N+](=O)[O-] | -2% | -1 | 0%[46.1 µM] | 15%[46.1 µM] | 4% | -5
CCn1c(SCc2nnc(-c3ccccc3)o2)nnc1-c1ccc(S(=O)(=O)N2CCCC2)cc1 | ? | 21 | 18% | -3% | ? | -4
SMILES | Pf growth 96h | Shiga inhibitor | LASV entry inh | Marburg entry inh | Pf growth 48h | Cycloheximide cs
c1ccc(-n2ncc3c(NCCN4CCOCC4)ncnc32)cc1 | 12µM* | 72* | ? | ? | 85% | 22*
CC[N+](C)(C)CC/C=C1/c2ccccc2Sc2ccc(Cl)cc21 | 1.7µM* | -4 | 8% | -20%[14.2 µM] | 3.7µM* | -1
CCOc1ccc(-c2cccc(NC(=O)c3cccs3)c2)nn1 | 3.7µM* | nt | -9% | 9%[46.1 µM] | 5.2µM* | nt
COc1ccc(C(=O)NCC(c2cccnc2)N2CCN(c3ccccc3OC)CC2)cc1OC (stereo unspecified) | ? | -1 | nt | -3% | ? | -1
CN(c1ccccc1)C1CCCCC1NS(=O)(=O)c1ccc(Cl)cc1 (stereo unspecified) | ? | -7 | ? | ? | 6.6µM* | 0
O=C(NNC(=S)NC(=O)c1cccs1)c1ccc(NC(=O)c2ccccc2)cc1 | 58% | -2 | ? | ? | ? | -4
COCc1ccc(C(=O)N(C)C2CCCN(Cc3ccccc3F)C2)o1 (stereo unspecified) | 2.9µM* | -2 | -14% | -12% | ? | 3
O=C(c1cc2c(=O)n3ccccc3nc2s1)N1CCN(Cc2ccc3c(c2)OCO3)CC1 | 6.6µM* | -2 | -1% | -1%[46.1 µM] | -12% | -1
CNC(=O)c1cnn(-c2nc(-c3ccc(OC)cc3)cs2)c1C(F)(F)F | 9% | -6 | nt | nt | -20%[0.00184 µM] | 7
O=C(Nc1ccc(Br)cc1)c1ccc(CSC2=NCCS2)cc1 | ? | 80* | -17% | -30% | 42% | 61*
C(=C\c1nc(-c2cccnc2)no1)/c1ccccc1 | 29% | 13 | ? | -7% | -13% | 8
Cc1nc(N2CCN(C(=O)c3cccs3)CC2)c2c3c(sc2n1)CCCC3 | 23% | -1 | ? | -3%[46.1 µM] | ? | -4
Cc1ccccc1C(=O)Nc1ccccc1-c1nc(-c2ccccc2)no1 | nt | nt | 4%[46.1 µM] | -30%[46.1 µM] | nt | nt
CC1=NN(C(=O)c2ccccc2Cl)C(O)(c2ccccc2)C1 (stereo unspecified) | ? | -4 | 2%[46.1 µM] | -14%[46.1 µM] | 5% | 2
CC(=O)N1CCc2c(sc3c2c(=O)n(Cc2ccccc2)c(=O)n3Cc2ccccc2F)C1 | nt | nt | nt | 2%[46.1 µM] | nt | nt
O=C(NC(=S)Nc1ccc(Br)cn1)c1cccs1 | ? | 105* | nt | nt | 430% | 69*
O=C(Nc1ccc(Cl)cn1)c1cc(S(=O)(=O)N2CCCCC2)ccc1Cl | nt | 17 | 3% | -16% | ? | 6
O=C(Nc1ccc(Cl)cc1)/C(=C/c1cccc(O)c1)c1nc2ccccc2s1 | 4.1µM* | 154* | ? | ? | 9.3µM* | 95*
NS(=O)(=O)c1ccc(NC(=O)c2cc(-c3cccs3)nc3ccccc23)cc1 | 0.41µM* | -18 | -18%[46.1 µM] | 1%[46.1 µM] | 26% | -3
COc1ccc2oc(C(=O)OCC(=O)N(Cc3ccccc3)C(C)C)c(C)c2c1 | 10% | nt | -7% | 9% | 8% | nt
CC(=NCc1ccco1)c1c(C)[nH]n(-c2nc3ccccc3s2)c1=O | ? | 56* | ? | ? | 185% | 48*
CCOC(=O)c1c(S(=O)(=O)Nc2ccc(C)cn2)c(C)n(C)c1C | 10µM* | 5 | nt | nt | 17% | 5
COc1ccccc1/C=C/CN1CCOCC1 | 2% | 23 | -4% | 1% | 10% | 1
Cc1ccc(CN2CCCN(Cc3cc(C)ccc3C)S2(=O)=O)cc1 | 8% | 4 | nt | nt | 33% | -2
NC(=O)c1c(NC(=O)c2cccnc2)sc2c1CCCCC2 | 38% | nt | nt | nt | 164% | 3
Cc1coc2c(C)c3oc(=O)c(CCC(=O)N4CCC(C(=O)NCCCC(=O)O)(c5ccccc5)CC4)c(C)c3cc12 | 9.3µM* | -7 | nt | nt | ? | -4

Compound activity as filed in PubChem BioAssay.
